Test results as given in PubChem BioAssay (NCI).
This is part of a sample that, as a whole, favours compounds with a hit. Of some 83,000 tested, about 20% had one in any assay.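 Cell lines were cultured in 96-well plates, exposed to a single compound concentration, and assessed for percent growth 48 hours later.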 Active and inactive are the calls of the source. Rule for the calls: active = growth percent below 10; inactive = the rest.

Experiments:
Test in all cases: NCI-60 one-dose screen, 48 h (100 = growth as untreated, 0 = no growth, -100 = all killed)
[1] = system: NCI-H23 lung; details: 10 µM unless noted
[2] = system: NCI-H226 lung; details: 10 µM unless noted
[3] = system: DU-145 prostate; details: 10 µM unless noted
[4] = system: MDA-MB-231 breast; details: 10 µM unless noted
[5] = system: SF-268 CNS; details: 10 µM unless noted
[6] = system: M14 melanoma; details: 10 µM unless noted
[7] = system: HCT-15 colon; details: 10 µM
[8] = system: HT29 colon; details: 10 µM unless noted
[9] = system: PC-3 prostate; details: 10 µM unless noted
[10] = system: UACC-62 melanoma; details: 10 µM unless noted
[11] = system: LOX IMVI melanoma; details: 10 µM unless noted
[12] = system: SK-MEL-28 melanoma; details: 10 µM unless noted
[13] = system: OVCAR-8 ovarian; details: 10 µM unless noted
[14] = system: OVCAR-5 ovarian; details: 10 µM unless noted
[15] = system: SK-OV-3 ovarian; details: 10 µM unless noted
[16] = system: OVCAR-3 ovarian; details: 10 µM unless noted
[17] = system: NCI/ADR-RES ovarian; details: 10 µM unless noted
[18] = system: SW-620 colon; details: 10 µM unless noted
[19] = system: MCF7 breast; details: 10 µM unless noted
[20] = system: KM12 colon; details: 10 µM unless noted

Measured: growth

COc1ccc(/C=C\c2cc(OC)c(OC)c(OC)c2)cc1N/C=C\C(=O)c1c[nH]c2ccccc12
inactive: [1] 26.6% | [4] 18.4% | [5] 15.1% | [6] 11.3% | [7] 12.5% | [9] 10.4% | [10] 31% | [11] 19.6% | [12] 33.8% | [13] 21.4% | [14] 18.8% | [15] 12.9% | [18] 24.7% | [19] 14.7%
active: [2] -0.606% | [3] 3.53% | [8] -3.93% | [16] -9.54% | [17] 0.644% | [20] 3.99%

COc1cc(N(CCCl)CCCl)ccc1C=Nc1ccccc1C(=O)O
inactive: [1] 101% | [2] 94.7% | [3] 104% | [4] 96.8% | [5] 103% | [6] 98.2% | [7] 97.7% | [8] 98.2% | [9] 90.3% | [10] 96.4% | [11] 101% | [12] 94.3% | [13] 92.9% | [14] 108% | [15] 105% | [16] 97.8% | [17] 102% | [18] 91.6% | [19] 93.7% | [20] 71.1%

C#CC1(O)CCC2(C)C(CCC3C4CCC(=O)C4(C)CCC32)C1 (stereo not given)
inactive: [1] 97.3% | [2] 86.4% | [3] 109% | [4] 101% | [5] 97.9% | [6] 102% | [7] 97.5% | [8] 86.9% | [9] 90.9% | [10] 88.7% | [11] 96.6% | [12] 105% | [13] 97.6% | [14] 99.8% | [15] 97.6% | [16] 109% | [17] 96.4% | [18] 103% | [19] 104% | [20] 102%

S=P(N1CCCCCC1)(N1CC1)N1CC1
inactive: [1] 102% | [2] 106% | [3] 112% | [4] 96.4% | [5] 96.8% | [6] 103% | [7] 118% | [8] 101% | [9] 93.7% | [10] 98.3% | [11] 103% | [12] 116% | [13] 100% | [14] 107% | [15] 93.9% | [16] 112% | [17] 104% | [18] 108% | [19] 94% | [20] 105%

O=c1[nH]c2cc(Cl)ccc2n1C1CCN(CCCC(c2ccc(F)cc2)c2ccc(F)cc2)CC1
inactive: [1] 59.7% | [2] 126% | [4] 29.2% | [5] 24.8% | [10] 39.7% | [14] 76.3% | [15] 78.1% | [17] 51.9%
active: [3] -0.502% | [6] -52.2% | [7] -30.3% | [8] -36.9% | [9] 7.82% | [11] -91.9% | [12] -90.8% | [13] -56.7% | [16] -99.6% | [18] -80.7% | [19] -32.4% | [20] -94.6%

COc1ccc(OC)c(/C=C(/C)[N+](=O)[O-])c1
active: [3] 6.46% | [7] -33.1% | [8] -29% | [11] -88.6% | [16] -11.3% | [18] -77% | [19] 6.58%
inactive: [1] 53.8% | [2] 94.3% | [4] 68.4% | [5] 65.3% | [6] 47% | [9] 52.6% | [10] 63.4% | [12] 74.7% | [13] 13.1% | [14] 108% | [15] 125% | [17] 81.1% | [20] 26.5%

Cc1cc(CCl)c(C)cc1CCl
inactive: [1] 55.4% | [2] 83.3% | [4] 108% | [5] 41.9% | [6] 45.1% | [7] 75.2% | [9] 66.9% | [10] 60.6% | [11] 28% | [12] 77.7% | [13] 61.7% | [14] 141% | [15] 73.9% | [17] 62% | [18] 59.9%
active: [3] 1.11% | [16] 2.57% | [19] 7.03% | [20] -43.7%

CC(=O)[O][Hg][CH2]C1(C)COC(C)([CH2][Hg][O]C(C)=O)CO1 (stereo not given)
inactive: [1] 65.4% | [2] 86.7% | [4] 42.8% | [5] 88.2% | [6] 39% | [9] 89.5% | [10] 95.8% | [12] 18.3% | [13] 50.7% | [14] 114% | [15] 103% | [17] 94.9%
active: [7] -94% | [8] -25.6% | [11] -98.4% | [16] -100% | [18] -92.3% | [19] -81.1%

C[CH2][Pb]([CH2]C)([CH2]C)[O]C(=O)c1ccc(N)cc1
inactive: [1] 51.2% | [2] 87.5% | [3] 68% | [4] 88.7% | [5] 72.9% | [6] 60% | [7] 66.1% | [8] 79.8% | [9] 57.5% | [10] 73.4% | [11] 68.5% | [12] 58.8% | [13] 82.1% | [14] 85.1% | [15] 76.4% | [16] 57.5% | [17] 59.7% | [18] 28.7% | [19] 56.1% | [20] 59.4%

[Br][Pb]([c]1ccccc1)([c]1ccccc1)[c]1ccccc1
active: [1] -88.8% | [2] -44.6% | [3] -97.5% | [4] -92.2% | [5] -95.1% | [6] -100% | [7] -77.8% | [8] -73.4% | [9] -80.6% | [10] -92.2% | [11] -100% | [12] -100% | [13] -100% | [14] -93.1% | [15] -100% | [16] -99% | [17] -71.6% | [18] -95.3% | [19] -69.9% | [20] -99.4%

COC(=O)C[Se]C(=O)c1ccccc1OC(C)=O
inactive: [1] 76.2% | [2] 56.3% | [3] 61.8% | [4] 71.3% | [5] 72.3% | [6] 49.3% | [7] 46.4% | [8] 33.2% | [9] 77.7% | [10] 77.8% | [11] 59.6% | [12] 84.1% | [13] 45.4% | [14] 38.6% | [15] 221% | [16] 84.5% | [17] 24.2% | [18] 97.8% | [19] 65.5% | [20] 22.1%

Cc1ccccc1O
inactive: [1] 105% | [2] 97% | [3] 120% | [4] 115% | [5] 109% | [6] 101% | [7] 106% | [8] 110% | [9] 96.4% | [10] 107% | [11] 91.5% | [12] 111% | [13] 103% | [14] 121% | [15] 97.5% | [16] 130% | [17] 100% | [18] 112% | [19] 119% | [20] 106%

CC[CH2][Pb]([CH2]CC)([CH2]CC)[O]C(=O)C(F)(F)F
active: [1] -46.4% | [2] -61.6% | [3] -100% | [4] -50.3% | [5] -82.3% | [6] -91.6% | [7] -88.2% | [8] -61.5% | [10] -83.2% | [11] -82.3% | [12] -97.2% | [13] -69.4% | [14] -99% | [15] -74.6% | [16] -95.4% | [17] -36.6% | [18] -50.8% | [19] -79.7% | [20] -88.2%

C[C@]12CCc3sc(-c4ccc(Cl)cc4)nc3C1=CC[C@@H]1[C@@H]2CC[C@]2(C)C(=O)CC[C@@H]12
inactive: [1] 71.3% | [2] 84.3% | [3] 43.6% | [4] 64.3% | [5] 64.4% | [6] 97.6% | [7] 34.6% | [9] 50% | [10] 51.1% | [11] 55.1% | [12] 63.1% | [13] 80.4% | [14] 98.2% | [15] 79.2% | [16] 27.2% | [17] 81.6% | [18] 22.9% | [19] 24.4% | [20] 66.8%

CC[C@H](C)[C@H](NC(=O)Nc1ccccc1)C(=O)N(C)[C@H](C[C@@H](OC(C)=O)c1nc(C(=O)N[C@@H](Cc2ccccc2)C[C@H](C)C(=O)OC)cs1)C(C)C
active: [3] -3.41% | [4] -4.27% | [6] -7.55% | [7] 9.43% | [8] -23.1% | [16] -40.4% | [20] 4.31%
inactive: [1] 23.6% | [2] 24.5% | [5] 18.8% | [9] 21.6% | [10] 15.1% | [11] 23.9% | [12] 52.1% | [13] 14.6% | [14] 28.9% | [15] 25.4% | [17] 59.1% | [18] 17% | [19] 12.4%

O=C1NC(=O)C(=Cc2cn(Cc3ccccc3)c3ccccc23)C(=O)N1
inactive: [1] 93.2% | [3] 100% | [4] 84.9% | [5] 90.8% | [6] 99.5% | [7] 93.8% | [8] 105% | [9] 84.2% | [10] 40.6% | [11] 83.4% | [12] 98% | [13] 81.1% | [14] 18.4% | [15] 53.2% | [16] 72.6% | [17] 106% | [18] 83.6% | [19] 85.9% | [20] 99.5%
active: [2] -68.9%
